Assay results published in the OligoGym collection.
Further: reference of the scale not given here.

These sequences were tested against DNAJC8 (assay: pooled miR-30 sensor sort-seq; sequence = guide strand). Settings: shRNA.
With TTGAGCTTCAATCTCTTCTTCC the sensor-assay potency score (higher = more potent) was 0.0915.
In the case of TTTCTTCATCTGTAACTTCAGG, the sensor-assay potency score (higher = more potent) was -0.78.
TTTCTTGAGCTTCAATCTCTTC showed a sensor-assay potency score (higher = more potent) of -0.98.
With TTTATATACAGCTTGTTTGAAC the sensor-assay potency score (higher = more potent) was -0.768.
TTTTTCTTGAGCTTCAATCTCT was tested, and the sensor-assay potency score (higher = more potent) was 0.129.
TTGTCTGTTTATATACAGCTTG showed a sensor-assay potency score (higher = more potent) of -0.738.
TTGTCGTTTCCTTTCATGCATC gave a sensor-assay potency score (higher = more potent) of -1.33.

What follows are sequences tested against DNAL4 in the same assay as above. Settings: shRNA.
In the case of TCGTGGGTGATCTCAAACCCAA, the sensor-assay potency score (higher = more potent) was -1.47.
Work on TCTCTTTGATCATCTTGGCGGC yielded a sensor-assay potency score (higher = more potent) of -0.315.
Work on TATATAAATAAGACCGCTGTGT yielded a sensor-assay potency score (higher = more potent) of -0.264.
TCTTTGATCATCTTGGCGGCGC gave a sensor-assay potency score (higher = more potent) of -0.0929.
Work on TAGAGGAGGTTCTTCACCTCGT yielded a sensor-assay potency score (higher = more potent) of 0.0799.
ATTGTCTCTTTGATCATCTTGG was tested, and the sensor-assay potency score (higher = more potent) was 0.417.
Sequence ACTTCTTGTCCATTGTCTCTTT has a sensor-assay potency score (higher = more potent) of -0.545.
For TTGTCTCTTTGATCATCTTGGC, the sensor-assay potency score (higher = more potent) was -0.232.
ATAATCAGCCTCATCTTTCTTC showed a sensor-assay potency score (higher = more potent) of 0.738.
For TCTGCAGTCGCTTATAATCAGC, the sensor-assay potency score (higher = more potent) was -1.4.
With TTGTTGTTGGAGAATTTCTCAC the sensor-assay potency score (higher = more potent) was -0.596.
